# CYP2C19 inh – blockers of cytochrome P450 2C19 activity – biochemical, luminescence, ADME assay, primary screen; 96,000 compounds, 21% hits; CYP2C19 Supersomes, luciferin-H EGE luminescence, 30 min; AID 778, 2007; inhibition, % at 5 µM;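 active = CYP2C19 inhibition above a set limit at 5 µM in the primary screen, cut at about 50% in these data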;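 note: plate controls were negative control wells for no effect and 2.5 mM tranylcypromine positive control for full effect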
# Cav32 inh – Cav3.2 calcium influx blockers – cell-based, Fluo-4 calcium fluorescence, FDSS, MLSMR library, primary screen; Cav3.2-expressing cells; stronger effect = lower value; B-score at 10 µM; Voltage-dependent T-type calcium channel subunit alpha-1H (Homo sapiens), O95180; 100,000 compounds, 4% hits;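 active = single-dose well whose peak fluorescence ratio is a statistical outlier from its plate by either plate-standardised score or position-corrected B-score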
# CYP2C19 act – human CYP2C19 activators, primary screen, biochemical, luminescence; Cytochrome P450 2C19 (Homo sapiens), P33261; recombinant CYP2C19, luciferin-H EGE luminescence; stronger effect = higher value; 0 = fully inhibited enzyme, 1 = untreated enzyme; activation factor at 5 µM; 96,000 tested, under 10 active; AID 1025, 2008;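 active = activation factor of at least 2 at 5 µM in the primary screen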;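 note: 0 = wells with 2.5 mM tranylcypromine and 1 = vehicle-only wells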
# CYP2C9 activ – human CYP2C9 activators, primary screen, biochemical, luminescence. 96,000 compounds, 1.4% hits. AID 1024, 2008. Cytochrome P450 2C9 (Homo sapiens), P11712. recombinant CYP2C9, luciferin-H conversion; stronger effect = higher value; factor 1 = untreated enzyme, 0 = blocked. activation factor at 5 µM;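 active = activation factor of 2 or more for CYP2C9 at a 5 µM dose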;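 note: 0 = sulfaphenazole-blocked wells and 1 = vehicle-only wells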
# Target sequence (P11712 whole entry, looked up): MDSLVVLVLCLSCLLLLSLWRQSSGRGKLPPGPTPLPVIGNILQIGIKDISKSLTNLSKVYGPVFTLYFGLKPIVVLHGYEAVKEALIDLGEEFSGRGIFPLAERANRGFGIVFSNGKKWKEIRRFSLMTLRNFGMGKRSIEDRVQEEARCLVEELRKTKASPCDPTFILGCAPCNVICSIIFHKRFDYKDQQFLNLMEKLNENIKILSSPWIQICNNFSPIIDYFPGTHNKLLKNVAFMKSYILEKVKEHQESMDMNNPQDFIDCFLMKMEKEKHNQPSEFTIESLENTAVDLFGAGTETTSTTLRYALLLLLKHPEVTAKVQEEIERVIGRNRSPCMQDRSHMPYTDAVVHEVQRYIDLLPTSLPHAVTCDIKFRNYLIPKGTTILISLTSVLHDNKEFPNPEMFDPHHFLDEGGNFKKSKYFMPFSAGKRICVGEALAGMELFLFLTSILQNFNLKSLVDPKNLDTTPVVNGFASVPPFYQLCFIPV
# CYP2C9 inhib – blockers of cytochrome P450 2C9 activity – biochemical, luminescence, ADME assay, primary screen. P11712. CYP2C9 Supersomes, luciferin-H conversion. inhibition, % at 5 µM. 96,000 compounds, 20% hits. AID 777, 2007;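 active = blocking of liver enzyme CYP2C9 beyond about 50% at 5 µM, limit read from the data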
# The depositor's hits bear a star; x = not tested or not shown. A selection: hits, their analogues and other compounds. The true share with any hit is near 27%.
SMILES,CYP2C19 inh,Cav32 inh,CYP2C19 act,CYP2C9 activ,CYP2C9 inhib
Cc1cnc(NC(=O)CCCc2nc3ccccc3s2)s1,42,-2.3,0.6,0.7,31
CCOC(=O)c1cn(Cc2ccccc2)c(C(=O)OC(C)(C)C)c1O,x,-1.7,x,x,x
O=C(COC(=O)Cc1ccsc1)NCC12CC3CC(CC(C3)C1)C2,59*,-0.22,0.4,0.6,37
Cc1cccc(N/C(=N\S(=O)(=O)c2ccccc2)C(F)(F)F)c1,-11,x,1.1,0.4,56*
CCO[C@H]1OC(C(=O)N2CCN(Cc3ccc4c(c3)OCO4)CC2)=C[C@@H](C)[C@@H]1CCCO,x,0.82,x,x,x
Cc1c(C=O)c(C=O)c(C)n1Cc1ccccc1,62*,-0.61,0.4,0.7,26
C=C(C)C(=O)N1CC2(CC(c3cccc(NC(=O)CC(c4ccccc4)c4ccccc4)c3)=NO2)C[C@H]1C(N)=O (some centres not stated),x,-0.49,x,x,x
Cc1ccccc1-c1nnc(SCc2ccccc2)o1,73*,0.18,0.3,0.4,59*
O=c1[nH]c(SCc2n[nH]c(=S)n2-c2ccccc2)nc2sc3c(c12)CCC3,28,-1.1,0.7,0.3,72*
CC(=O)c1ccc(N2CCN(C(=O)COc3ccccc3F)CC2)c(F)c1,x,0.017,x,x,x
CC1CC(C)CN(C2CCN(Cc3cccnc3)CC2)C1 (configuration not stated),3,0.47,1,0.9,12
COc1ccc(OC)c2[nH]c(=O)c(CCNC(=O)CC(C)C)cc12,32,-0.04,0.7,2.5*,-154
CCOC(=O)C1CCCCN1Cc1ccc(C(F)(F)F)cc1 (configuration not stated),97*,-0.74,0,0.4,62*
Cc1nc2cncc(Br)c2n1C,-4,x,1,1,-3
Cc1ccc(-c2nc(C#N)c(NCCN3CCCCC3)o2)cc1,12,0.4,0.9,0.7,31
CSc1nsc(SCC(=O)Nc2c(C)n(C)n(-c3ccccc3)c2=O)n1,0,-0.025,1,1,4
CC1CCN(C(=O)CCc2ccc(S(=O)(=O)NC(C)(C)C)cc2)CC1,74*,0.4,0.3,0.4,63*
CCc1c(O)nc(SCC(=O)Nc2ccccc2OC)[nH]c1=O,28,-0.86,0.7,0.6,38
COc1cccc(C(=O)N2CCN=C2SCc2cccnc2)c1OC,86*,0.096,0.1,0.6,42
CCOC(=O)N1CCC(n2c(SCC(=O)N3CCC(C)CC3)nc3ccccc3c2=O)CC1,57*,-4.2,0.4,0.4,60*
Cc1ccnc(NS(=O)(=O)c2ccccc2)n1,2,0.36,1,1,3
CCOC(=O)c1cccc(NC(=O)CN(C)S(=O)(=O)c2cnc[nH]2)c1,54*,0.051,0.5,0.1,94*
Cc1ccc(C2CC(c3ccccc3C)n3nc(N)nc3N2)cc1 (configuration not stated),x,0.1,x,x,x
Oc1cccc2cc3cccc(O)c3c(O)c12,x,-0.38,x,x,x
COc1cc(/C=C2\SC(=S)N(Nc3ncc(C(F)(F)F)cc3Cl)C2=O)ccc1O,54*,-2.5,0.5,0.5,52*
SMILES,CYP2C19 inh,Cav32 inh,CYP2C19 act,CYP2C9 activ,CYP2C9 inhib
O=c1c2[nH]c3ccc(Cl)cc3c2ncn1CCN1CCCCC1,74*,0.57,0.3,0.4,59*
CCOC(=O)C1=C(C)N=C2SCCC(=O)N2C1c1cccs1 (configuration not stated),24,1,0.8,0.7,32
CC(C)(C)OC(=O)NNC(=S)NCc1ccc(Cl)cc1,57*,-0.49,0.4,0.4,55*
Cc1ccc(C)c(C(=O)COC(=O)c2ccc(Br)o2)c1,27,-2,0.7,1.7,-71
c1ccc2[nH]c(SCc3ccc(-c4nnco4)cc3)nc2c1,99*,0.64,0,0.1,95*
COc1ccc2cc(C(=O)NC3CCCCC3)c(=O)oc2c1,96*,-0.23,0,0.3,70*
CCn1c(SCC(N)=O)nnc1-c1ccc(OC)c(OC)c1,-1,0.77,1,1.1,-12
COc1cc(OC)cc(C(=O)NCc2n[nH]c(=S)n2-c2ccccc2)c1,64*,0.27,0.4,0.8,17
O=C(c1ccc(Br)s1)N1CCN(Cc2ccc3c(c2)OCO3)CC1,40,-0.19,0.6,0.6,44
COc1ccc(S(=O)(=O)Oc2ccc3c(c2)O/C(=C\c2cccnc2)C3=O)cc1,75*,0.17,0.3,0.1,92*
C#CCOCCOCCOCCNc1nc(N2CCN(C(=O)[C@H]([C@@H](C)O)n3cc(CCCCN)nn3)CC2)nc(N2CCN(C(=O)[C@H](Cc3ccc(O)cc3)n3cc(CCO)nn3)CC2)n1,x,0.58,x,x,x
Fc1ccc(-c2[nH]ncc2-c2nnnn2-c2ccccc2)c(F)c1,91*,2.7,0.1,0.5,51*
N#C/C(=C/c1ccc(N2CCCCC2)o1)c1cccc(F)c1,15,-5.6*,0.8,0.8,25
Cc1cc(NC(=O)CCC(=O)N(CCC(C)C)C(C(=O)NC2CCCC2)c2cccnc2)no1 (configuration not stated),28,0.38,0.7,0.8,24
Cc1ccc(-c2csc3nc(C)n(N)c(=O)c23)o1,17,0.039,0.8,0.8,20
CCSc1nnc(C)n1-c1ccc(C(=O)O)cc1,-10,0.73,1.1,1.2,-18
O=C(Cc1cccs1)Nc1nc2c(ccc3ccccc32)s1,41,-0.34,0.6,0.4,64*
Fc1ccccc1CSc1nc2ccccc2[nH]1,100*,x,0,0.2,85*
O=C(C1CCN(S(=O)(=O)c2cccc3cccnc23)CC1)N1CCn2c1nc1ccccc12,40,x,0.6,1.4,-39
CC(C)NC(=O)c1onc(CSc2ccncc2)c1C(=O)NC(C)C,x,-0.6,x,x,x
CCCCn1c(=O)n(C)c(=O)c2c(C(F)(F)F)cc(-c3ccncc3)nc21,73*,-1.2,0.3,0.5,48
Cc1cc(C)n2nc(-c3cnn(C)c3C(F)(F)F)c(Cl)c2n1,30,-0.075,0.7,0.7,28
CC(C)N1CC(O)=C(c2nc3ccccc3[nH]2)C1=N,54*,1,0.5,1,-2
Cc1cc2ncn(C3CC(=O)N(Cc4ccccc4)C3=O)c2cc1C (configuration not stated),8,-0.15,0.9,0.8,24
